Luc counter – Counterscreen for Luciferase (Kinase-Glo TM) Inhibition; AID 1379, 2008; Potency, µM (highest dose often 38.3 µM), actives largely listed as inhibitors; Kinase-Glo luciferase, ATP luminescence, 8 min; 200,000 tested, 0.28% active; note: nearly all actives have a fitted effect of over 60% in size
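Recombinant Kinase-Glo luciferase, 10 uM ATP (linear range), luciferin; imidazole pH 7.2 / KCl / MgCl2 / Tween / BSA buffer; 8 min RT; luminescence.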
NPC1 promoter act – qHTS Assay for NPC1 Promoter Activators. Huh7 NPC1 promoter luciferase reporter, 24 h. Potency, µM (highest dose often 9.22 µM), actives largely listed as activators. 320,000 tested, 2.4% active; note: nearly all actives have a fitted effect of over 60% in size
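Stable NPC1-promoter luciferase Huh7 line; cpd (DMSO) 24 h, 37 °C, 5% CO2; Amplite luciferase reagent 10 min RT; luminescence readout. qHTS format.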
FLuc modulator – qHTS profiling assay for firefly luciferase inhibitor/activator using purifed enzyme and Km concentrations of substrates (counterscreen for miR-21 project) | 360,000 tested, 6.9% active | Potency, µM (doses to about 57.5 µM), actives largely listed as inhibitors | Luciferin 4-monooxygenase (Photinus pyralis), P08659 | purified FLuc, Km substrates, luminescence inhibition; note: nearly all actives have a fitted effect of over 55% in size
Target sequence (P08659 whole entry, looked up): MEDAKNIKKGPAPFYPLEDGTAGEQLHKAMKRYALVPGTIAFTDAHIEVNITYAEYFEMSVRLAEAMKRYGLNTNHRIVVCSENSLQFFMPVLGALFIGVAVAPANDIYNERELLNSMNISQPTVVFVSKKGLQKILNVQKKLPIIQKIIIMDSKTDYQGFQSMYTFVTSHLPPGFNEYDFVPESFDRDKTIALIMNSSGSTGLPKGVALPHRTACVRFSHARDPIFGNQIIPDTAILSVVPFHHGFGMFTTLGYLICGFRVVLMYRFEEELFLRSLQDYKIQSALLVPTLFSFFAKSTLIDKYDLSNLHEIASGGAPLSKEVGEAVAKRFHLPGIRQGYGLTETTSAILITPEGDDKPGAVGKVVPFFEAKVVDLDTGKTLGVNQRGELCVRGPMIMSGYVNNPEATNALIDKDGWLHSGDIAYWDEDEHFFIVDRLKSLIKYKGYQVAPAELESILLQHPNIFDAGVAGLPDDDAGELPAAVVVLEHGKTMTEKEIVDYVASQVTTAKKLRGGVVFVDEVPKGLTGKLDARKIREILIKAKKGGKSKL
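Biochemical qHTS of compounds, final roughly 60 µM downward over six points, against 10 nM purified firefly luciferase using Km concentrations of substrates (10 uM D-luciferin, 10 uM ATP) in Tris acetate pH 7.5 buffer; luminescence output.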
Rab9 prom act – qHTS Assay for Rab9 Promoter Activators; Potency, µM (doses to about 9.22 µM), actives largely listed as activators; Huh7 Rab9 promoter-luciferase reporter, luminescence, 24 h; 320,000 tested, 2.8% active; note: nearly all actives have a fitted effect of over 60% in size
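Using Huh7 cells stably transfected with Rab9 promoter–luciferase, compounds were incubated 24 h at 37 °C, 5% CO2; luciferase luminescence was read 10 min after reagent addition.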
SMN2 splice up – qHTS Assay for Enhancers of SMN2 Splice Variant Expression | HEK293 SMN2-luciferase splicing reporter, luminescence, 30-36 h | Potency, µM (doses to about 46.1 µM), actives largely listed as activators | 210,000 tested, 2.8% active; note: nearly all actives have a fitted effect of over 55% in size
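qHTS luciferase splicing reporter: luminescence rises when SMN2 exon 7 is included in transfected HEK293 cells. Compound exposure lasted 30-36 h at 37C, with 4.5 mM final sodium butyrate as control, followed by a ONE-Glo read.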
ELG1 genotoxic – qHTS screen for small molecules that induce genotoxicity in human embryonic kidney (HEK293T) cells expressing luciferase-tagged ELG1; HEK293T ELG1-luciferase reporter, luminescence, 16 h; Potency, µM (highest dose often 46 µM), usual class: activators; 330,000 tested, 1.3% active; AID 504466, 2011; note: nearly all actives have a fitted effect of over 60% in size
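Cells (2,000/well) expressing the ELG1-luciferase fusion are dosed by pin tool and kept 16 hr at 37 °C, 5% CO2. Signal comes from ONE-Glo luciferase reagent after 30 min at room temperature.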
Hits are given with their value; 0 = inactive; ? = inconclusive; - = no result given. In the library only some 7.4% were active in any assay of this set; here they are far more common. Calls come from the whole dose curve; as a rule, active = well fitted curve in the direction sought with a large enough effect; inconclusive = small, poorly fitted or top-dose-only effect, or another doubt; inactive = no such curve, though single readings can be large; an effect the other way counts as inactive or inconclusive.

SMILES | Luc counter | NPC1 promoter act | FLuc modulator | Rab9 prom act | SMN2 splice up | ELG1 genotoxic
Cc1ccccc1/C=N/Nc1nc2ccccc2[nH]1 | 0 | ? | 11µM | 3.5µM | - | 0
O=C(O)CCC(=O)NNC(=O)c1cccs1 | 0 | 0 | 0 | 0 | - | 0
COc1cc(Cl)cc(/C=C/c2ccc3cccc(O)c3n2)c1OC | - | ? | ? | ? | - | 0
CC(=O)Nc1ccccc1C(=O)C(=O)Nc1ccc(Cl)cc1 | 0 | 2.24µM | 0 | 2.51µM | 22.4µM | ?
O=C1N/C(=N/O)S/C1=C/c1cccc([N+](=O)[O-])c1 | 0 | 0 | 21µM | 0 | 0 | 0
O=C(O)c1ccc2oc(=O)c(S(=O)(=O)c3ccc(F)cc3)cc2c1 | - | 0 | 0 | 0 | - | 0
O=C(Nc1ccc(Cl)cn1)c1ccc2nccnc2c1 | - | 1.58µM | 12µM | ? | - | ?
C/C(=N\NC(=O)c1sccc1C)c1cccnc1 | - | ? | 13µM | ? | - | ?
CC1=NOC(=O)/C1=C\c1ccc(-c2cccc(Cl)c2)o1 | 0 | 0 | 10.7µM | 0 | 0 | 0
O=C(O)c1ccc(Sc2nnc3ccccn23)c([N+](=O)[O-])c1 | - | 0 | 0 | 0 | - | 0
COc1ccc(N=Cc2nc(-c3ccco3)oc2O)cc1 | 0 | 0 | 8.5µM | 0 | 0 | 0
CC(C)(C)c1ccc(/C=N/Nc2cccc(C(=O)O)c2)cc1 | 0 | 0.5µM | 0.17µM | 1.1µM | 0.1µM | 0.15µM
CCC(C)Oc1ccc(C(=O)Nc2ccc(CN3CCOCC3)cc2)cc1 (stereo not drawn) | - | 0 | 15µM | 0 | - | 0
COC(=O)c1cc(-c2ccc(OC)cc2F)nc2nc(SC)[nH]c(=O)c12 | - | 0 | 15µM | 0 | - | 0
COc1ccc(-c2nc(CCl)cs2)cc1 | 0 | 0 | 9.53µM | ? | 0 | ?
Cc1nc2nc(-c3cccnc3)[nH]n2c(=O)c1Cc1ccccc1 | 0 | 0 | ? | 0 | 0 | 0
CCCOc1cccc(-c2cc(-c3n[nH]c(=S)n3CC)c3ccccc3n2)c1 | 0 | 0 | 17µM | 0 | 0 | 0
CCC(C)C(NC(=O)c1ccc(Cl)cc1Cl)C(=O)O (stereo not drawn) | 0 | 0 | 19µM | 0 | 0 | 0
Oc1ccc(Br)cc1/C=N/Nc1ncc(-c2ccccc2)cn1 | 0 | 0 | 0 | 0 | 0 | 0
Cc1ccc(NC(=O)c2nnn(-c3ccc4c(c3)OCCO4)c2N)cc1 | - | 2.2µM | 11µM | 5.6µM | - | ?
Cc1ccc(C(=O)Nc2cccc(NC(=O)CN3CCCCC3)c2)cc1 | - | 0 | 19µM | 0 | - | 0
S=c1[nH]nc(-c2cccs2)n1/N=C/c1cn(-c2ccccc2)nc1-c1ccccc1 | - | 0 | 3.4µM | 0 | - | 0
CCOC(=O)Cc1csc(NC(=O)/C=C/c2ccccc2Cl)n1 | - | ? | 1.2µM | ? | - | 0
COCCN1C(=O)/C(=C/c2ccc(N3CCCC3)cc2)SC1=S | 0 | ? | ? | ? | 0 | 0
CC1CCCCC1NC(=O)c1cc2ccccc2o1 (stereo not drawn) | 0 | 0 | ? | 0 | 0 | 0
SMILES | Luc counter | NPC1 promoter act | FLuc modulator | Rab9 prom act | SMN2 splice up | ELG1 genotoxic
CC1CC1C(=O)OCC(=O)NCc1ccccc1Cl (stereo not drawn) | 0 | 0 | 0 | 0 | 0 | 0
COc1ccc(Cn2c(/C=C/c3ccccc3)nc3ccccc32)cc1 | ? | 2.5µM | 0.85µM | 1.3µM | ? | ?
Cc1ccc(S(=O)(=O)C(CNC(=O)C(=O)NCCc2ccc(F)cc2)c2cccs2)cc1 (stereo not drawn) | - | - | 0 | - | - | -
Cc1nn(-c2ccc(F)cc2)c(-n2cccc2)c1C(=O)NCCCN1CCN(c2cccc(Cl)c2)CC1 | - | - | 0 | - | - | -
O=C(NCc1ccccn1)C(=O)Nc1ccccc1 | 0 | ? | ? | ? | 18µM | ?
O=C(N/N=C\c1ccccn1)c1ccccc1O | 0 | 0 | 12µM | 0 | 0 | ?
Cc1nn(-c2ccccc2)c(OC(=O)c2ccccc2)c1S(=O)(=O)c1ccccc1 | - | - | ? | - | 0 | -
O=C(CNC(=O)c1ccccc1F)NCCc1ccc(Cl)cc1Cl | - | 0 | 0 | 0 | - | 0
CN(C(=O)CN1CCN(c2ccccc2F)CC1)C1CCCc2ccccc21 (stereo not drawn) | - | 0 | 0 | 0 | - | 0
COC(=O)Nc1ccc2[nH]cc(CCNC(C)=O)c2c1 | 0 | - | - | - | 0 | -
Cc1ccc(OCc2cc(C(=O)N3CC4C[C@@H]5CC3C[C@H](C4)C5)no2)cc1C | - | 3.5µM | 8.5µM | 1.4µM | - | ?
Cc1cc(C)cc(OCCn2nnc3ccccc32)c1 | - | 0 | ? | ? | - | ?
Cc1ccc(CNC(=O)Cn2ncn3cccc3c2=O)cc1 | - | ? | 13µM | 2.5µM | - | ?
CC(=O)Nc1cccc(/C(C)=N/NS(=O)(=O)c2ccccc2)c1 | 0 | 0 | 0 | 0 | 0 | 0
CCOC(=O)C1CCN(C(=O)CCCn2nc(CC)n3c(cc4occc43)c2=O)CC1 | - | 0 | 0 | 0 | - | 0
CC(=O)NC1Sc2ccccc2N=C1c1ccccc1 (stereo not drawn) | 0 | ? | 12µM | ? | ? | 13µM
Cc1ccccc1C=O | - | 0 | 0 | 0 | 0 | 0
N#C/C(=N\Nc1ccccc1F)c1nc(-c2ccccc2)cs1 | 0 | 0 | 0 | 0 | 0 | 0
Cc1cc(C2=NNC(=Nc3ccccc3)SC2)c(C)n1C | 0 | 3.2µM | 11µM | 1.4µM | ? | ?
COc1ccccc1NC(=S)NNC(=O)c1ccccc1Br | 0 | 0 | ? | ? | 5µM | 0
O=C(N/N=C/c1ccccc1OCc1ccccc1Cl)c1cccnc1 | 0 | 0 | 23.9µM | 0 | 0 | 0
O=C(Nc1cccnc1)c1cn(-c2ccccc2)nc1-c1cccs1 | 0 | 0 | 3µM | 0 | 0 | 0
CCCC1=Nc2cc(C(=O)NC3CCCCC3)ccc2Sc2ccc(C)cc21 | - | - | 0 | - | - | -
O=c1cc(-c2ccsc2)oc2cc(-c3ccc4c(c3)OCO4)ccc12 | - | - | - | - | - | 0
O=C(Nc1ccccc1-c1ccccc1)C1CCCN(c2ncccn2)C1 (stereo not drawn) | 0 | 0 | 0 | 0 | 0 | 0
O=C(Nc1nc(-c2ccccc2)cs1)C1CCCCN1S(=O)(=O)c1ccccc1 (stereo not drawn) | 0 | 0 | 0 | 0 | 0 | 0
Cc1cc(-c2ccccc2)n2ncc(-c3ccccc3)c2n1 | 0 | 2.8µM | 0.19µM | 0.5µM | 0 | 0.21µM
CCOC(=O)c1sc(NC(=O)c2ccc3nc[nH]c3c2)nc1C | - | 0 | 5.36µM | 0 | - | ?

Assay outcomes: PubChem, National Center for Advancing Translational Sciences (NCATS)
